Laboratory results taken from PubChem BioAssay (Tox21).
Inconclusive results are not listed. Entries that show only a call come without a potency. Activity calls are given as the source filed them. Unless noted, calls come from the whole dose curve; as a rule, active = well fitted curve in the direction sought with a large enough effect in the repeat runs; inconclusive = weak or mixed curves; inactive = no such curve, though single readings can be large; an effect the other way counts as inactive or inconclusive.

Legend:
[1] = qHTS assay to identify aromatase inhibitors - cell viability counter screen (AID 743084);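 note: cells stimulated with testosterone during compound exposure; nearly all actives have a fitted effect of over 55% in size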
[2] = target: Aryl hydrocarbon receptor (Homo sapiens) (UniProt P35869); test: qHTS assay to identify small molecule that activate the aryl hydrocarbon receptor (AhR) signaling pathway (AID 743085); note: nearly all actives have a fitted effect of over 15% in size; note: potency is the fitted concentration of half-maximal effect;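 for activation: HG2L7.5c1 human HepG2 liver cells with stably integrated DRE-driven firefly reporter; series mostly up to about 70 µM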
Method in brief: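 Stably transfected human liver carcinoma cells (HG2L7.5c1; 20 DRE-firefly luciferase) were incubated 5 h, dosed, and kept 24 h at 37C. Agonism was scored from increased luciferase luminescence.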

[3] = target: Peroxisome proliferator-activated receptor gamma (Homo sapiens) (UniProt P37231); test: qHTS assay to identify small molecule agonists of the peroxisome proliferator-activated receptor gamma (PPARg) signaling pathway (AID 743094; active = well fitted activation curve with a large enough effect in the signal ratio in the repeat runs, not every such curve was filed as active; the % refers to the signal ratio)
Method in brief: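 GeneBLAzer PPARg UAS-bla HEK293H cells carrying a stably integrated beta-lactamase reporter were pre-incubated 5 h at 37C, then exposed to compounds in DMSO for 17 h at 37C; LiveBLAzer B/G FRET substrate was added for 1 h at room temperature and fluorescence read.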

[4] = target: Peroxisome proliferator-activated receptor gamma (Homo sapiens) (UniProt P37231); test: qHTS assay to identify small molecule antagonists of the peroxisome proliferator-activated receptor gamma (PPARg) signaling pathway (AID 743191; calls by dose curve; note: series mostly up to about 63 µM; nearly all actives have a fitted effect of over 30% in size)
Method in brief: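 GeneBLAzer PPARg UAS-bla HEK293H cells carrying a UAS-driven beta-lactamase reporter were plated at 3000 cells/well, preincubated 5 h at 37C, then given compound for 17 h at 37C; LiveBLAzer B/G FRET substrate was read after 1 h at room temperature.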

[5] = qHTS assay to identify small molecule antagonists of the peroxisome proliferator-activated receptor gamma (PPARg) signaling pathway - cell viability counter screen (AID 743194); note: nearly all actives have a fitted effect of over 55% in size
Method in brief: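 PPARg-UAS-bla HEK293H cells were plated, rested 5 h at 37 C, then treated with compounds plus rosiglitazone (50 nM final) for 17 h at 37 C; viability was then read by CellTiter-Glo luminescence after 30 min at room temperature.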

[6] = qHTS assay for small molecule agonists of the antioxidant response element (ARE) signaling pathway (AID 743202; active = well fitted activation curve with a large enough effect in the signal ratio in the repeat runs, not every such curve was filed as active; the % refers to the signal ratio)
Method in brief: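 Compounds delivered in DMSO to ARE-bla HepG2 cells (2,000 cells/well, pre-incubated 5 h) and left 16 h at 37 C. LiveBLAzer B/G FRET substrate then added for 2 h at RT before fluorescence reading.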

[7] = qHTS assay for small molecule agonists of the antioxidant response element (ARE) signaling pathway - cell viability counter screen (AID 743203; calls by dose curve; note: nearly all actives have a fitted effect of over 55% in size)
Method in brief: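 CellSensor ARE-bla HepG2 cells, 2,000 per well, rested 5 hrs at 37C/5% CO2, then exposed to compound in DMSO for 16 hrs; viability read as CellTiter-Glo luminescence after 30 min at room temperature, in the reporter wells.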

[8] = qHTS assay for small molecule activators of the heat shock response signaling pathway - cell viability counter screen (AID 743209); note: nearly all actives have a fitted effect of over 50% in size
Method in brief: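 CellSensor HSE-bla HeLa cells, plated overnight at 37 C/5% CO2, were exposed to compounds in DMSO for 5 h at 37 C. Viability was then read in the same wells by CellTiter-Glo luminescence after 30 min at room temperature.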

[9] = qHTS assay for small molecule activators of the heat shock response signaling pathway (AID 743210; active = well fitted activation curve with a large enough effect in the signal ratio in the repeat runs, with a control signal flat, not every such curve was filed as active; the % refers to the signal ratio;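 note: HeLa cells with beta-lactamase reporter driven by heat shock elements; series mostly up to about 63 µM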)
Method in brief: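 Reporter gene assay: HeLa cells stably bearing an HSE-bla construct, compound treatment 5 h at 37 C, LiveBLAzer substrate 2.5 h at RT, fluorescence intensity.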

[10] = qHTS assay to identify small molecule agonists of the peroxisome proliferator-activated receptor delta (PPARd) signaling pathway - cell viability counter screen (AID 743211); note: nearly all actives have a fitted effect of over 55% in size
Method in brief: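 In the same wells used for beta-lactamase reporter measurement, cytotoxicity is scored by CellTiter-Glo. HEK293H PPARd-bla cells receive compound for 17 h at 37C following a 5 h settling period.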

[11] = target: Peroxisome proliferator-activated receptor delta (Homo sapiens) (UniProt Q03181); test: qHTS assay to identify small molecule agonists of the peroxisome proliferator-activated receptor delta (PPARd) signaling pathway (AID 743212; calls by dose curve)
Method in brief: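 A PPARd-bla HEK293H line with beta-lactamase under an Upstream Activator Sequence is treated with compounds at 37 C. Substrate loading for 2 h at room temperature precedes the fluorescence measurement.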

[12] = qHTS assay to identify small molecule antagonists of the peroxisome proliferator-activated receptor delta (PPARd) signaling pathway - cell viability counter screen (AID 743213); note: nearly all actives have a fitted effect of over 50% in size
Method in brief: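 Same-well viability: cells pre-incubated 5 h, dosed with compound plus 300 nM L165041, kept 17 h at 37 C, FRET substrate 2 h RT, then CellTiter-Glo 30 min RT and luminescence.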

[13] = target: Peroxisome proliferator-activated receptor delta (Homo sapiens) (UniProt Q03181); test: qHTS assay to identify small molecule antagonists of the peroxisome proliferator-activated receptor delta (PPARd) signaling pathway (AID 743215; active = well fitted inhibition curve with a large enough effect in the signal ratio in the repeat runs, not every such curve was filed as active; the % refers to the signal ratio;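 note: cells stimulated with agonist L165041 at 300 nM final during compound exposure; series mostly up to about 62 µM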)
Method in brief: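 PPARd UAS-bla HEK293H cells were pre-incubated 5 h at 37 C, then given test compounds in DMSO plus agonist L165041 (300 nM final). After 17 h at 37 C, beta-lactamase FRET substrate was added; fluorescence read after 2 h at room temperature.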

[14] = qHTS assay to identify small molecule agonists of the farnesoid-X-receptor (FXR) signaling pathway - cell viability counter screen (AID 743218); note: nearly all actives have a fitted effect of over 45% in size
Method in brief: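 FXR-UAS-bla HEK 293T cells, plated 5 h at 37 C, were exposed to compounds for 16 h at 37 C. CellTiter-Glo was then added to the same wells as the bla readout; luminescence read after 30 min at room temperature.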

[15] = qHTS assay to identify small molecule antagonists of the farnesoid-X-receptor (FXR) signaling pathway - cell viability counter screen (AID 743221; active = well fitted cell-killing curve with a large enough effect in the repeat runs, not every such curve was filed as active; note: nearly all actives have a fitted effect of over 50% in size)
Method in brief: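 Here viability was scored by luminescence after CellTiter-Glo addition to wells already read for beta-lactamase. Prior treatment: compound plus CDCA (50 uM final), 16 h, 37 C, HEK 293T FXR-bla cells.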

[16] = qHTS assay to identify small molecule that activate the aryl hydrocarbon receptor (AhR) signaling pathway - cell viability counter screen (AID 743086);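 note: HepG2 liver cells carrying the AhR DRE luciferase reporter; series mostly up to about 70 µM; nearly all actives have a fitted effect of over 45% in size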
Method in brief: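 HepG2-AhR-luc (HG2L7.5c1) cells, 4000/well, were preincubated 5 h at 37C, exposed to compound in qHTS format for 24 hr at 37C, then given CellTiter-Fluor for 30 min; viability was read as fluorescence in the reporter wells.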

[17] = target: Bile acid receptor (Homo sapiens) (UniProt Q96RI1); test: qHTS assay to identify small molecule antagonists of the farnesoid-X-receptor (FXR) signaling pathway (AID 743217; active = well fitted inhibition curve with a large enough effect in the signal ratio in the repeat runs, not every such curve was filed as active; the % refers to the signal ratio)
Method in brief: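 FXR-UAS-bla HEK 293T cells pre-incubated 5 h at 37 °C, then exposed to compounds with chenodeoxycholic acid (50 uM final) for 16 h at 37 °C. Beta-lactamase reporter read by LiveBLAzer B/G FRET substrate fluorescence after 2 h at room temperature.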

[18] = target: Bile acid receptor (Homo sapiens) (UniProt Q96RI1); test: qHTS assay to identify small molecule agonists of the farnesoid-X-receptor (FXR) signaling pathway (AID 743220; active = well fitted activation curve with a large enough effect in the signal ratio in the repeat runs, not every such curve was filed as active; the % refers to the signal ratio)
Method in brief: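 Beta-lactamase reporter under UAS control in GeneBLAzer FXR HEK 293T cells (5000/well) measured with LiveBLAzer FRET substrate after 2 h at room temperature. Compound exposure lasted 16 h at 37C.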

[19] = target: Vitamin D3 receptor (Homo sapiens) (UniProt P11473); test: qHTS assay to identify small molecule agonists of the vitamin D receptor (VDR) signaling pathway (AID 743222; calls by dose curve)
Method in brief: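 VDR-bla cells were plated 4 h at 37C/5% CO2, then exposed to compounds in DMSO for 16 h. After LiveBLAzer B/G FRET substrate addition and 2 h at room temperature, beta-lactamase reporter fluorescence was read.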

[20] = target: Vitamin D3 receptor (Homo sapiens) (UniProt P11473); test: qHTS assay to identify small molecule antagonists of the vitamin D receptor (VDR) signaling pathway (AID 743223; active = well fitted inhibition curve with a large enough effect in the signal ratio in the repeat runs, not every such curve was filed as active; the % refers to the signal ratio)
Method in brief: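 Inhibition of agonist-driven VDR signalling is scored in VDR-bla cells: 3 nM final 1alpha,25-dihydroxyvitamin D3 plus compound, 16 h at 37C, then beta-lactamase detection by FRET substrate fluorescence after 2 h.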

Chain of Peroxisome proliferator-activated receptor gamma (Homo sapiens) (P37231 whole entry, looked up): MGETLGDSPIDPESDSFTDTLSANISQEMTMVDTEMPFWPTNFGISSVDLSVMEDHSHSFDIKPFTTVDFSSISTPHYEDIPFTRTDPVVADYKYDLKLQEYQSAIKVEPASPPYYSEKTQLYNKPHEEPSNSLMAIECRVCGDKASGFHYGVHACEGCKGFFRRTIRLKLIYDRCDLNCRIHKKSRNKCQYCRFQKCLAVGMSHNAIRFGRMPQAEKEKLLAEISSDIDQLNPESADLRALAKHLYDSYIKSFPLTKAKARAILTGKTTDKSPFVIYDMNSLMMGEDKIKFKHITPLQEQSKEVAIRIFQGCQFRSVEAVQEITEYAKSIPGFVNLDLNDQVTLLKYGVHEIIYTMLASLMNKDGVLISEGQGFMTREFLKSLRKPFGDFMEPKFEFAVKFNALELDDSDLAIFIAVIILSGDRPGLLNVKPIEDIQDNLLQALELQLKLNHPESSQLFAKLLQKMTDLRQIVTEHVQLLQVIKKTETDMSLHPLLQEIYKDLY
Chain of Vitamin D3 receptor (Homo sapiens) (P11473 whole entry, looked up): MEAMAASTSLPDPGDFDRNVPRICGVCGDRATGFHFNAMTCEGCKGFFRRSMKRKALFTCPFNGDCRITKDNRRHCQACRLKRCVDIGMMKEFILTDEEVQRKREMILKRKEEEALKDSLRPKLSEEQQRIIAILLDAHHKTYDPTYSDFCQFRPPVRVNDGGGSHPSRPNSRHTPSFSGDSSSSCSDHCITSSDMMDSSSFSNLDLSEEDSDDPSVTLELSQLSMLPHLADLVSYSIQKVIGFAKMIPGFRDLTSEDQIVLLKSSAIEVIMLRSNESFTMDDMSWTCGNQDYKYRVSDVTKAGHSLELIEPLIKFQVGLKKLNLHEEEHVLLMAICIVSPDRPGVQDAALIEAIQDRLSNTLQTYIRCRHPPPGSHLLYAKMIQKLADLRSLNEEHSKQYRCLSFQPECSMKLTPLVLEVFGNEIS
Chain of Peroxisome proliferator-activated receptor delta (Homo sapiens) (Q03181 whole entry, looked up): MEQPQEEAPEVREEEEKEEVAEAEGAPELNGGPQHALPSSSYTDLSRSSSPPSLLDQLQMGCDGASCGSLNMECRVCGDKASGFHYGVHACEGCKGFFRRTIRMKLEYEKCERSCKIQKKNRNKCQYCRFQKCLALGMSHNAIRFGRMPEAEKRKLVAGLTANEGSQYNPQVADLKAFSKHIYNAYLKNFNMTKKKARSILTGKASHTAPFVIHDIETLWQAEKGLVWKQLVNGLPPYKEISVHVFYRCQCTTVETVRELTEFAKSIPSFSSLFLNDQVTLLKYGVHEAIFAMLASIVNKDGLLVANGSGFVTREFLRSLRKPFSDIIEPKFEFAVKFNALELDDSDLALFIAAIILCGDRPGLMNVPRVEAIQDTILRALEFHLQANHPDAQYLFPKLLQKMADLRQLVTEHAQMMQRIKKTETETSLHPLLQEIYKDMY
Chain of Aryl hydrocarbon receptor (Homo sapiens) (P35869 whole entry, looked up): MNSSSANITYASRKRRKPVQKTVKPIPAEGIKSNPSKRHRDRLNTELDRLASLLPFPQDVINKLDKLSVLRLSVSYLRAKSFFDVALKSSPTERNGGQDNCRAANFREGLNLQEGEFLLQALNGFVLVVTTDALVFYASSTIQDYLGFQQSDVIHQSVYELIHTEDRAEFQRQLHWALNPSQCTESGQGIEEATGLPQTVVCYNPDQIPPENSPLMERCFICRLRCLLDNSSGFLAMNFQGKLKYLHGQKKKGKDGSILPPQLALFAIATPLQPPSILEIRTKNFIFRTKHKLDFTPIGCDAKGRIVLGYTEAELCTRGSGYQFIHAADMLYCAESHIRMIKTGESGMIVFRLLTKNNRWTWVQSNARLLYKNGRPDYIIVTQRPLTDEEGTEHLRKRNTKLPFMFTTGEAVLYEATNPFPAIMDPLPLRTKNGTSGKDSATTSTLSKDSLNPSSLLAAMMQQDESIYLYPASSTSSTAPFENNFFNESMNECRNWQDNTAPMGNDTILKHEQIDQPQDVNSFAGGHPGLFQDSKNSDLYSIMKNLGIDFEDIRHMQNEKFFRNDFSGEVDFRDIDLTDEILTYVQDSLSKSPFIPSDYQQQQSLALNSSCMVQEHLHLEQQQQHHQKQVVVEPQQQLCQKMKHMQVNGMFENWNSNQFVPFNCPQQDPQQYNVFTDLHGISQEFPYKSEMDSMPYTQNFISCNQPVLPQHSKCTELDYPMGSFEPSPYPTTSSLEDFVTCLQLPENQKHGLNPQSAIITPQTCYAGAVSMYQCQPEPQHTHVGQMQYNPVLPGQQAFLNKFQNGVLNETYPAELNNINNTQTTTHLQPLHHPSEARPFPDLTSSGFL
Chain of Bile acid receptor (Homo sapiens) (Q96RI1 whole entry, looked up): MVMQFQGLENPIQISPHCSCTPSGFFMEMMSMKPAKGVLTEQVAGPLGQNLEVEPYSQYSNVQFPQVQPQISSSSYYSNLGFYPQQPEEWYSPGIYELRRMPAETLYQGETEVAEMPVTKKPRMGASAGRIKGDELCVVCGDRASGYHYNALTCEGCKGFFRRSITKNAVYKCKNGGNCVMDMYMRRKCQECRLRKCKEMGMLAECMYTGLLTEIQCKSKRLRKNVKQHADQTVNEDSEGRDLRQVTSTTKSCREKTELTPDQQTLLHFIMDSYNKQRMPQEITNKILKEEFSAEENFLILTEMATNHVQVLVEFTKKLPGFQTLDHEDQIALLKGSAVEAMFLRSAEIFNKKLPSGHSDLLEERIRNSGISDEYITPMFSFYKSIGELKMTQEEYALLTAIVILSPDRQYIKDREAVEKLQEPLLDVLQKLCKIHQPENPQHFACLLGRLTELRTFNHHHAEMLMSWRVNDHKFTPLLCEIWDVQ

SMILES | Potency [1] | Potency [2] | Potency [3] | Potency [4] | outcome [5] | Potency [6] | outcome [7] | outcome [8] | outcome [9] | outcome [10] | outcome [11] | outcome [12] | outcome [13] | outcome [14] | outcome [15] | Potency [16] | outcome [17] | outcome [18] | outcome [19] | outcome [20]
CCCCCCCC1CCCC1=O (stereo not given) | inactive | inactive | inactive | inactive | inactive | inactive | inactive | inactive | inactive | inactive | inactive | inactive | inactive | inactive | inactive |  |  |  |  | 
Cc1cccc(C)c1NC(=O)CC12CCCN1CCC2 | inactive | inactive |  |  | inactive |  | inactive |  | inactive | inactive | inactive | inactive | inactive | inactive | inactive | inactive | inactive | inactive |  | 
O=C(CO)[C@@H](O)[C@H](O)[C@@H](O)CO | inactive | inactive | inactive | inactive | inactive | inactive | inactive | inactive | inactive | inactive |  | inactive |  | inactive | inactive |  |  |  |  | 
C1CCC2=NCCCN2CC1 | inactive | inactive |  |  | inactive |  | inactive | inactive |  |  |  | inactive |  | inactive | inactive | inactive |  |  | inactive | 
CN(C)C(=O)Oc1ccc[n+](C)c1 | inactive | inactive | inactive | inactive | inactive | inactive | inactive | inactive |  | inactive | inactive |  |  | inactive | inactive |  |  |  |  | 
CC1=C(C/C=C(\C)CCC[C@H](C)CCC[C@H](C)CCCC(C)C)C(=O)c2ccccc2C1=O | inactive | 26.6 µM (active) | inactive |  | inactive | inactive |  | inactive |  | inactive | inactive | inactive | inactive | inactive | inactive | inactive |  |  | inactive | inactive
CCN[C@H]1C[C@H](C)S(=O)(=O)c2sc(S(N)(=O)=O)cc21 | inactive | inactive | inactive | inactive | inactive | inactive | inactive | inactive | inactive | inactive |  | inactive |  |  | inactive |  | inactive |  | inactive | inactive
C=CCCC(=O)O | inactive | inactive | inactive | inactive | inactive | inactive | inactive | inactive |  | inactive | inactive |  | inactive | inactive | inactive |  |  |  | inactive | 
CCCO[Si](OCCC)(OCCC)OCCC | inactive | inactive | inactive |  | inactive |  |  | inactive | inactive | inactive | inactive |  | inactive | inactive | inactive | inactive |  |  | inactive | inactive
c1ccc(Cc2ccccc2)cc1 | inactive | inactive | inactive | inactive | inactive | inactive | inactive | inactive | inactive | inactive |  | inactive |  | inactive | inactive |  | inactive | inactive | inactive | 
O=C(CO)[C@@H](O)[C@H](O)[C@H](O)CO | inactive | inactive | inactive |  | inactive | inactive | inactive |  | inactive | inactive |  |  |  |  | inactive | inactive |  |  |  | 
C[N+]1(CC2COC(c3ccccc3)(c3ccccc3)O2)CCCCC1 (stereo not given) | inactive | inactive |  |  | inactive | inactive | inactive | inactive | inactive | inactive | inactive | inactive | inactive | inactive | inactive | inactive | inactive | inactive |  | 
CC(=O)OCC(=O)[C@@]1(O)[C@H](C)C[C@H]2[C@@H]3CCC4=CC(=O)C=C[C@]4(C)[C@@]3(F)[C@@H](O)C[C@@]21C | inactive | inactive | inactive |  | inactive | inactive | inactive | inactive |  | inactive | inactive | inactive |  | inactive | inactive | inactive |  |  | inactive | 
CC(=O)N1C[C@H](O)C[C@H]1C(=O)O | inactive | inactive |  |  | inactive | inactive | inactive | inactive | inactive | inactive | inactive | inactive | inactive |  | inactive | inactive | inactive | inactive | inactive | inactive
